Screens: PubChem, National Center for Advancing Translational Sciences (NCATS)
Compounds with a hit are over-represented: about 1.9% of the library has one in this group of screens.
PTHR1 ag – qHTS for PTHR1 Agonists: Primary Screen. Parathyroid hormone/parathyroid hormone-related peptide receptor (Homo sapiens), Q03431. HEK293 GP2 PTHR1 cells, GloSensor cAMP luminescence, 1 h. Potency, µM (doses to about 115 µM), usual class: activators. 410,000 compounds, 0.075% hits. AID 743266, 2014; also: nearly all actives have a fitted effect of over 55% in size
Target sequence (Q03431 whole entry, looked up): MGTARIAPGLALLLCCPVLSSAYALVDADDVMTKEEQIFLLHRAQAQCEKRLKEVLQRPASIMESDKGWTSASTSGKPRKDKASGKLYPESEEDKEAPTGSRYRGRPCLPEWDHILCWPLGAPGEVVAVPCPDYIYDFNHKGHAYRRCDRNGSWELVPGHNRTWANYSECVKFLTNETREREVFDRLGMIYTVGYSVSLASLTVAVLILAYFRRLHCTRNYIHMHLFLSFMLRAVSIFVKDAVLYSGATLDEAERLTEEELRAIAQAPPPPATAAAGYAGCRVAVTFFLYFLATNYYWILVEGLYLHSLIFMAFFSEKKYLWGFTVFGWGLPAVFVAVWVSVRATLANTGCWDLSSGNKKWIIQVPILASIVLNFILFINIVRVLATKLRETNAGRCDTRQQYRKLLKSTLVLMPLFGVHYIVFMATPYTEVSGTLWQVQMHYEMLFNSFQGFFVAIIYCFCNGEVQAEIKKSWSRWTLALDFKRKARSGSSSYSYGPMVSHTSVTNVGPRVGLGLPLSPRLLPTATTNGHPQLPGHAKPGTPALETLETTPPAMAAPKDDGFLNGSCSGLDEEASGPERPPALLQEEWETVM
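HEK-293-derived GP2 cells expressing PTHR1 and a GloSensor cAMP reporter, 3,000/well, plated overnight, given luciferin plus IBMX (each 0.5 mM as added) for 1 h at 37 °C, then compound for 1 h at 37 °C. Luminescence was read after 15 min at room temperature.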
LDHA block – qHTS assay for inhibitors of human lactate dehydrogenase. L-lactate dehydrogenase A chain (Homo sapiens), P00338. purified LDHA, NADH/diaphorase-resazurin fluorescence; active compounds read low. activity change, % (values are at about 110 or 230 µM). 480,000 compounds, 0.15% hits; in the data active = activity change below about -30%; inconclusive = mostly about -25% to -30%
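Enzyme activity of human lactate dehydrogenase 5 (2 nM; 0.06 mM NADH, 0.2 mM pyruvate, 5 min, RT) is measured via a resazurin/diaphorase fluorescence readout of residual NADH.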
TDP43 rescue – qHTS of TDP-43 Inhibitors | 410,000 compounds, 1.8% hits | TDP-43 expressing yeast growth rescue, BacTiter-Glo, 24 h | Potency, µM (doses to about 46.1 µM), most hits filed as activators; also: nearly all actives have a fitted effect of over 50% in size
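Luminescence from BacTiter-Glo reports growth of TDP-43-expressing yeast after 24 hr at 30 deg C with compound. Cells were raffinose-pregrown to mid-log, then seeded in galactose medium at OD600=0.02.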
FUS suppressor – qHTS for Suppressors of FUS Proteinopathy: Primary screen using FUS-linked yeast assay | S. cerevisiae FUS-expressing, growth rescue, OD600, 24 h | Potency, µM (series often up to 76.6 µM), hits mostly activators | 390,000 compounds, 0.24% hits; also: nearly all actives have a fitted effect of over 55% in size
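Cultures pregrown in 2.5% raffinose medium are shifted to minimal medium containing 2% galactose to express toxic FUS. Compounds are tested at several concentrations. After 24hr at 30C, growth is quantified at 600 nm absorbance.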
Abeta yeast res – qHTS for compounds that reverse cellular toxicity of Amyloid beta (A-beta) peptide in yeast: Primary Screen; yeast expressing A-beta42, growth rescue, OD600, 48 h; response scale: 0% DMSO, 100% iron-clioquinol control; Potency, µM (highest dose often 46.1 µM), actives largely listed as activators; 410,000 compounds, 0.063% hits; AID 1347071, 2019; also: nearly all actives have a fitted effect of over 55% in size
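Growth rescue measured by 600 nm absorbance after 48 h yeast culture at 30 C with compound. Values normalized between DMSO and an equimolar ferric chloride plus clioquinol control.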
aSyn yeast inh – qHTS of alpha-syn Inhibitors | Yeast expressing alpha-synuclein, growth rescue, BacTiter-Glo, 24 h | 370,000 compounds, 0.14% hits | AID 652106, 2013 | Potency, µM (doses to about 46.1 µM), usual class: activators; also: nearly all actives have a fitted effect of over 65% in size
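Rescue of yeast growth: cells expressing toxic alpha-synuclein, induced in galactose at OD600 0.02, incubated with compound 24 h at 30 C. ATP luminescence quantified growth; inhibitors of toxicity appear as activators.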
A number is an active result; – = inactive; ? = inconclusive; · = no result given; [ ] = remark or other dose. Unless noted, calls follow the shape of the dose curve; as a rule, active = well fitted curve in the direction sought with a large enough effect; inconclusive = small, poorly fitted or top-dose-only effect, or another doubt; inactive = no such curve, though single readings can be large; an effect the other way counts as inactive or inconclusive.

SMILES	PTHR1 ag	LDHA block	TDP43 rescue	FUS suppressor	Abeta yeast res	aSyn yeast inh
Cc1cccc(C(=O)OC(C)C(=O)c2ccc(F)cc2)c1O (stereo not given)	·	–	·	·	·	·
CC(=O)Nc1ccc(NC(=O)c2cc(C)nn2-c2ccccc2)cc1	–	–	–	–	–	–
CCOc1cccc(C(=O)NC(=S)Nc2cccnc2)c1	–	–	?	–	?	–
Cc1ccc(C)c(N2CCN(C(=O)CCS(=O)(=O)c3cc4c5c(c3)CCN5C(=O)CC4)CC2)c1	·	–	·	·	·	·
CC(=O)Nc1ccc(N=Nc2ccccc2)cc1	–	–	10µM	·	–	–
COc1ccc(-c2nnc(SCC(=O)NCc3ccccc3CN3CCOCC3)n2C)cc1	·	–	·	·	·	·
COc1cc(CNn2c(C)n[nH]c2=S)cc(Br)c1OCc1ccc(F)cc1	–	–	35µM	–	–	–
COc1ccc(C(=O)O/N=C(\N)c2ccccc2)cc1OC	–	–	?	–	–	–
N/C(=N\OC(=O)c1ccc(Cl)c([N+](=O)[O-])c1)c1ccccn1	–	–	15.8µM	–	–	–
O=S(=O)(NCCc1ccccc1)c1cnc(Cl)c(Br)c1	–	–	11.2µM	·	–	–
COC(=O)c1ccccc1NC(=O)Cc1noc2ccc(C)cc12	–	–	–	–	–	·
CC(=O)c1sc(N/N=C\c2ccc(Br)cc2)nc1C	–	–	–	–	–	–
COCCN1Cc2cccc(C(=O)Nc3ccc(C)c(F)c3)c2C1=O	–	–	12.6µM	–	–	·
CCc1ccc(NC(=O)c2cc(C)nn2-c2ccccc2)cc1	–	–	15.8µM	–	–	–
O=C(Nc1ccccc1C(=O)OCC(=O)N1CCCC1=O)c1ccco1	·	–	·	·	·	·
Cc1cccc(C(=O)O/N=C(\N)c2ccc(Br)cc2)c1	–	–	6.3µM	–	–	–
C=CC[C@@H](CC(=O)N[C@@H](CO)Cc1ccccc1)C(=O)N[C@H](COC(=O)[C@@H](CC=C)Cc1ccc(F)cc1)Cc1ccccc1	–	–	–	–	–	–
COc1cccc(C(=O)Nc2nc(-c3ccccc3)c(-c3ccccc3)o2)c1	–	–	20µM	–	16µM	?
O/N=C(\c1ccc(O)cc1O)c1ccccc1F	·	-31.3	·	·	·	·
O=C(Cn1cnc([N+](=O)[O-])c1)c1ccc(Cl)cc1	–	–	16µM	–	–	–
COc1ccc(OC)c(S(=O)(=O)N2CCN(c3cc(N4CCCC4)nc(C)n3)CC2)c1	·	–	·	·	·	·
COc1cccc(C(O)c2nc(-c3ccccc3OC)cs2)c1 (stereo not given)	–	–	22.4µM	–	–	?
O=C(CCc1ncc(-c2ccccc2Cl)o1)Nc1ccccc1	·	–	·	·	·	·
O=C(OC1CCOC1=O)c1cc(-c2cccs2)nc2ccccc12 (stereo not given)	–	–	25µM	–	–	–
O=C(NNC(=S)NCc1ccccc1)c1ccc2c(c1)OCO2	–	–	–	–	–	–
SMILES	PTHR1 ag	LDHA block	TDP43 rescue	FUS suppressor	Abeta yeast res	aSyn yeast inh
CCCNC(=O)c1nnsc1S(=O)(=O)c1ccc(Cl)cc1	–	–	1.6µM	–	–	–
Cc1cccc(C(=O)Nc2ccccc2C(=O)NCc2ccccc2)n1	·	–	·	·	·	·
COc1ccc(C(=O)c2ccccc2)cc1Br	–	–	13µM	–	–	–
Cc1ccc2[nH]c(C)c(CC(=O)NCc3cn4ccc(C)cc4n3)c2c1	·	–	·	·	·	·
C[C@]12CCC3c4ccc(O)cc4CCC3C1CC/C2=N\N (stereo not given in full)	–	–	?	–	–	–
COc1ccc(OC)c(S(=O)(=O)NCCc2csc3nc(-c4ccccc4)nn23)c1	–	–	–	–	–	·
CC(C)(C)NC(=O)c1cc(-c2cccs2)nc2ccccc12	·	–	·	·	·	·
COC1=C(Nc2ccc(O)cc2)C(=O)c2ccccc2C1=O	–	–	?	–	–	–
CCCCN(C)C(=O)c1cc2cc3ccc(OC)cc3nc2s1	–	–	17.8µM	–	–	–
O=CNc1cc(-c2cccc(F)c2)cn2c(-c3ccc(F)cc3)cnc12	–	–	18µM	–	–	–
CC(=O)c1cccc(NC(=O)c2nc(-c3ccccc3)n(-c3cccc(Cl)c3)n2)c1	–	–	35.5µM	?	–	·
COc1cccc(C2CC(c3c(-c4ccccc4)c4cc(Cl)ccc4[nH]c3=O)=NN2S(C)(=O)=O)c1OC (stereo not given)	–	–	–	35.5µM	–	–
CCCn1nc(C(=O)Nc2nc(-c3ccccn3)cs2)c2ccccc2c1=O	–	–	?	–	10µM	–[1.84 µM]
O=C(CSC1=NNC(c2ccccn2)S1)Nc1ccc(C(F)(F)F)cc1 (stereo not given)	–	–	–	–	?	7.9µM
COc1cccc(CN2C(=O)N(c3ccc(C)cc3C)S(=O)(=O)c3ccccc32)c1	·	–	·	·	·	·
Cc1ccc(NC(=O)C(C)N(C)Cc2ccc3c(c2)OCCO3)c(Br)c1 (stereo not given)	·	–	·	·	·	·
CCOc1cc2c(cc1O)CCC1C2CCC2(C)C(O)CCC12 (stereo not given)	–	–	15.8µM	·	–	–
CC(Sc1ccc2c(c1)CCC2)C(=O)NC1CC1 (stereo not given)	·	–	·	·	·	·
O=C(Cc1c[nH]c2ccccc12)Nc1cccc(F)c1	·	–	·	·	·	·
O=C1N[C@@H](Cc2c[nH]c3ccccc23)COC(=O)[C@@H](Cc2ccc(F)cc2)C/C=C\C[C@H]1CC(=O)N(CCO)Cc1ccccc1	–	–	–	?	–	–
NC(=O)C1CCN(C(=O)CCc2c[nH]c3ccccc23)CC1	·	–	·	·	·	·
CS(=O)(=O)c1nc(-c2ccc(F)cc2)cc(C(F)(F)F)n1	–	–	–[0.397 µM]	–	–	–
COc1ccc(/C=C2/C(=O)ON=C2c2ccccc2)cc1OC	–	-60	?	–	–	13µM
COc1ccc(C(O)c2nc(-c3ccc4ccccc4c3)cs2)cc1 (stereo not given)	–	–	–	–	–	3.55µM
CC(C)(C)NCc1ccc2c(c1)OCO2	·	–	·	·	·	·
SMILES	PTHR1 ag	LDHA block	TDP43 rescue	FUS suppressor	Abeta yeast res	aSyn yeast inh
COc1ccc(-c2nc3c(C)cc(Br)cn3c2Cc2ccccc2)cc1OC	–	–	–	–	–	–
CCOc1ccc2nc(C)cc(Nc3ccc(C(=O)OC)cc3)c2c1	·	–	·	·	·	·
CSc1ccccc1OCc1cc(C(=O)NCc2csc(C(C)C)n2)no1	–	–	?	–	–	–
Cn1ccnc1C(=O)c1cccc(NC(=O)C(=O)NCc2ccccc2)c1	·	–	·	·	·	·
CC1CCCC(NC(=O)COC(=O)c2ccc(N(C)C)cc2)C1C (stereo not given)	–	–	10µM	–	–	·
c1ccc2c(-c3csc(-c4ccncc4)n3)c[nH]c2c1	–	–	3.98µM	–	–	–
